# Measurements as given in the OligoGym collection.
# Biological target: RYR2
# Experiment: pooled miR-30 sensor sort-seq; sequence = guide strand
# Details: shRNA
# Note: reference of the scale not given here.
row,Sequence,sensor-assay potency score (higher = more potent)
1,TTCATTATTATCCATCACCGAA,-1.08
2,TTTAGTAGCTTCTTTGTCTTTG,0.401
3,TAAGTTGTAATTGCGCTCCTGT,0.62
4,TTCACTTGAACTTCTCGTGGGG,0.903
5,TTCAGTGTGAACATCATGGTGT,0.656
6,TATTCGAGACACATCTACCTTC,0.298
7,TATGCTATGATTTTCTTCCAGA,-0.61
8,TAGTACATAGTGAACTGCGATG,-0.997
9,TAAATCACTGTTTCCATCCAGA,0.11
10,TTTTATTGTAGAATTTTCGGAA,-0.252

# Biological target: S100A11
# Experiment: as above
# Details: shRNA
row,Sequence,sensor-assay potency score (higher = more potent)
1,TAGTTCTGTATTCATGAAGCTT,-0.971
2,AAGCTTAGGAACTCTGTCTTGG,0.352
3,TATAACCATCCTTTCCAGCATA,-1.17
4,AATTCTGAGAAATCTAGCTGAC,-0.15
5,TTGTGAAGGCAGCTAGTTCTGT,-0.251
6,AAATTCTGAGAAATCTAGCTGA,0.4
7,AGTGTAGTTATAACCATCCTTT,-1.48
8,TTCTGGTTCTTTGTGAAGGCAG,-0.487
9,TCCAGTTTCTTCATCATGCGGT,-0.21
10,ATCTAGCTGACCATCACTGTTG,-0.625
11,ATCCTTTCCAGCATACTTCTGG,-0.568
